# Test results taken from the supplement of paper PMC4466140.
# Biological target: AgAbp1
# Assay: SPOT peptide array binding signal intensity (averaged, normalized) (arbitrary units (background-subtracted, floor 0; scale differs between SH3 domains)); higher = stronger binding of the SH3 domain to the peptide
# Summary of the method: (§1)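 Binding signal refers to normalized, background-subtracted spot intensity averaged over replicates, expressed in arbitrary units that differ between domains. GST-fused SH3 domains from four yeast species were incubated at 10 μg/ml overnight at 4°C on cellulose membranes of synthetic 15-mer peptides with cysteines replaced by serines. Bound protein was detected with anti-GST antibody, an HRP anti-mouse secondary and luminol, and quantified with Genespotter.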
row,Binder,SPOT peptide array binding signal intensity
1,FIRKRAPTPPAPSRS,948

# Biological target: AgBbc1
# Assay: as above
# Summary of the method: as §1
row,Binder,SPOT peptide array binding signal intensity
1,FIRKRAPTPPAPSRS,334

# Biological target: AgBem1-D1
# Assay: as above
# Summary of the method: as §1
row,Binder,SPOT peptide array binding signal intensity
1,FIRKRAPTPPAPSRS,340

# Biological target: AgBzz1-D1
# Assay: as above
# Summary of the method: as §1
row,Binder,SPOT peptide array binding signal intensity
1,FIRKRAPTPPAPSRS,224

# Biological target: AgBzz1-D2
# Assay: as above
# Summary of the method: as §1
row,Binder,SPOT peptide array binding signal intensity
1,FIRKRAPTPPAPSRS,120

# Biological target: AgCyk3
# Assay: as above
# Summary of the method: as §1
row,Binder,SPOT peptide array binding signal intensity
1,FIRKRAPTPPAPSRS,1

# Biological target: AgFus1
# Assay: as above
# Summary of the method: as §1
row,Binder,SPOT peptide array binding signal intensity
1,FIRKRAPTPPAPSRS,203

# Biological target: AgHof1
# Assay: as above
# Summary of the method: as §1
row,Binder,SPOT peptide array binding signal intensity
1,FIRKRAPTPPAPSRS,65.2

# Biological target: AgHse1
# Assay: as above
# Summary of the method: as §1
row,Binder,SPOT peptide array binding signal intensity
1,FIRKRAPTPPAPSRS,312

# Biological target: AgLsb1
# Assay: as above
# Summary of the method: as §1
row,Binder,SPOT peptide array binding signal intensity
1,FIRKRAPTPPAPSRS,1090

# Biological target: AgLsb4
# Assay: as above
# Summary of the method: as §1
row,Binder,SPOT peptide array binding signal intensity
1,FIRKRAPTPPAPSRS,60

# Biological target: AgMyo5
# Assay: as above
# Summary of the method: as §1
row,Binder,SPOT peptide array binding signal intensity
1,FIRKRAPTPPAPSRS,1.75

# Biological target: AgNbp2
# Assay: as above
# Summary of the method: as §1
row,Binder,SPOT peptide array binding signal intensity
1,FIRKRAPTPPAPSRS,1060

# Biological target: AgRvs167
# Assay: as above
# Summary of the method: as §1
row,Binder,SPOT peptide array binding signal intensity
1,FIRKRAPTPPAPSRS,5.67

# Biological target: AgSho1
# Assay: as above
# Summary of the method: as §1
row,Binder,SPOT peptide array binding signal intensity
1,FIRKRAPTPPAPSRS,14

# Biological target: AgSla1-D1-D2
# Assay: as above
# Summary of the method: as §1
row,Binder,SPOT peptide array binding signal intensity
1,FIRKRAPTPPAPSRS,196

# Biological target: AgSla1-D3
# Assay: as above
# Summary of the method: as §1
row,Binder,SPOT peptide array binding signal intensity
1,FIRKRAPTPPAPSRS,23.2

# Biological target: CaAbp1-D1
# Assay: as above
# Summary of the method: as §1
row,Binder,SPOT peptide array binding signal intensity
1,FIRKRAPTPPAPSRS,2450

# Biological target: CaAbp1-D2
# Assay: as above
# Summary of the method: as §1
row,Binder,SPOT peptide array binding signal intensity
1,FIRKRAPTPPAPSRS,734

# Biological target: CaBbc1
# Assay: as above
# Summary of the method: as §1
row,Binder,SPOT peptide array binding signal intensity
1,FIRKRAPTPPAPSRS,641

# Biological target: CaBem1-D1
# Assay: as above
# Summary of the method: as §1
row,Binder,SPOT peptide array binding signal intensity
1,FIRKRAPTPPAPSRS,813

# Biological target: CaBzz1-D1
# Assay: as above
# Summary of the method: as §1
row,Binder,SPOT peptide array binding signal intensity
1,FIRKRAPTPPAPSRS,1840

# Biological target: CaBzz1-D2
# Assay: as above
# Summary of the method: as §1
row,Binder,SPOT peptide array binding signal intensity
1,FIRKRAPTPPAPSRS,4040

# Biological target: CaCyk3
# Assay: as above
# Summary of the method: as §1
row,Binder,SPOT peptide array binding signal intensity
1,FIRKRAPTPPAPSRS,19.5

# Biological target: CaFus1
# Assay: as above
# Summary of the method: as §1
row,Binder,SPOT peptide array binding signal intensity
1,FIRKRAPTPPAPSRS,334

# Biological target: CaHof1
# Assay: as above
# Summary of the method: as §1
row,Binder,SPOT peptide array binding signal intensity
1,FIRKRAPTPPAPSRS,0.5

# Biological target: CaHse1
# Assay: as above
# Summary of the method: as §1
row,Binder,SPOT peptide array binding signal intensity
1,FIRKRAPTPPAPSRS,10.8

# Biological target: CaLsb1
# Assay: as above
# Summary of the method: as §1
row,Binder,SPOT peptide array binding signal intensity
1,FIRKRAPTPPAPSRS,167

# Biological target: CaLsb4
# Assay: as above
# Summary of the method: as §1
row,Binder,SPOT peptide array binding signal intensity
1,FIRKRAPTPPAPSRS,198

# Biological target: CaMyo5
# Assay: as above
# Summary of the method: as §1
row,Binder,SPOT peptide array binding signal intensity
1,FIRKRAPTPPAPSRS,12.8

# Biological target: CaNbp2
# Assay: as above
# Summary of the method: as §1
row,Binder,SPOT peptide array binding signal intensity
1,FIRKRAPTPPAPSRS,415

# Biological target: CaRvs167
# Assay: as above
# Summary of the method: as §1
row,Binder,SPOT peptide array binding signal intensity
1,FIRKRAPTPPAPSRS,38.7

# Biological target: CaRvs167-3
# Assay: as above
# Summary of the method: as §1
row,Binder,SPOT peptide array binding signal intensity
1,FIRKRAPTPPAPSRS,40.8

# Biological target: CaSho1
# Assay: as above
# Summary of the method: as §1
row,Binder,SPOT peptide array binding signal intensity
1,FIRKRAPTPPAPSRS,158

# Biological target: CaSla1-D1-D2
# Assay: as above
# Summary of the method: as §1
row,Binder,SPOT peptide array binding signal intensity
1,FIRKRAPTPPAPSRS,1780

# Biological target: CaSla1-D3
# Assay: as above
# Summary of the method: as §1
row,Binder,SPOT peptide array binding signal intensity
1,FIRKRAPTPPAPSRS,7.75

# Biological target: ScAbp1
# Assay: as above
# Summary of the method: as §1
row,Binder,SPOT peptide array binding signal intensity
1,FIRKRAPTPPAPSRS,256

# Biological target: ScBbc1
# Assay: as above
# Summary of the method: as §1
row,Binder,SPOT peptide array binding signal intensity
1,FIRKRAPTPPAPSRS,99

# Biological target: ScBem1-D1
# Assay: as above
# Summary of the method: as §1
row,Binder,SPOT peptide array binding signal intensity
1,FIRKRAPTPPAPSRS,27.5

# Biological target: ScBzz1-D1
# Assay: as above
# Summary of the method: as §1
row,Binder,SPOT peptide array binding signal intensity
1,FIRKRAPTPPAPSRS,160

# Biological target: ScBzz1-D2
# Assay: as above
# Summary of the method: as §1
row,Binder,SPOT peptide array binding signal intensity
1,FIRKRAPTPPAPSRS,53

# Biological target: ScCyk3
# Assay: as above
# Summary of the method: as §1
row,Binder,SPOT peptide array binding signal intensity
1,FIRKRAPTPPAPSRS,46

# Biological target: ScFus1
# Assay: as above
# Summary of the method: as §1
row,Binder,SPOT peptide array binding signal intensity
1,FIRKRAPTPPAPSRS,84.5

# Biological target: ScHof1
# Assay: as above
# Summary of the method: as §1
row,Binder,SPOT peptide array binding signal intensity
1,FIRKRAPTPPAPSRS,5.25

# Biological target: ScHse1
# Assay: as above
# Summary of the method: as §1
row,Binder,SPOT peptide array binding signal intensity
1,FIRKRAPTPPAPSRS,922

# Biological target: ScLsb1
# Assay: as above
# Summary of the method: as §1
row,Binder,SPOT peptide array binding signal intensity
1,FIRKRAPTPPAPSRS,224

# Biological target: ScLsb2
# Assay: as above
# Summary of the method: as §1
row,Binder,SPOT peptide array binding signal intensity
1,FIRKRAPTPPAPSRS,313

# Biological target: ScLsb3
# Assay: as above
# Summary of the method: as §1
row,Binder,SPOT peptide array binding signal intensity
1,FIRKRAPTPPAPSRS,432

# Biological target: ScLsb4
# Assay: as above
# Summary of the method: as §1
row,Binder,SPOT peptide array binding signal intensity
1,FIRKRAPTPPAPSRS,26

# Biological target: ScMyo3
# Assay: as above
# Summary of the method: as §1
row,Binder,SPOT peptide array binding signal intensity
1,FIRKRAPTPPAPSRS,22

# Biological target: ScMyo5
# Assay: as above
# Summary of the method: as §1
row,Binder,SPOT peptide array binding signal intensity
1,FIRKRAPTPPAPSRS,20.8

# Biological target: ScNbp2
# Assay: as above
# Summary of the method: as §1
row,Binder,SPOT peptide array binding signal intensity
1,FIRKRAPTPPAPSRS,2260

# Biological target: ScPex13
# Assay: as above
# Summary of the method: as §1
row,Binder,SPOT peptide array binding signal intensity
1,FIRKRAPTPPAPSRS,156

# Biological target: ScRvs167
# Assay: as above
# Summary of the method: as §1
row,Binder,SPOT peptide array binding signal intensity
1,FIRKRAPTPPAPSRS,613

# Biological target: ScSho1
# Assay: as above
# Summary of the method: as §1
row,Binder,SPOT peptide array binding signal intensity
1,FIRKRAPTPPAPSRS,866

# Biological target: ScSla1-D1-D2
# Assay: as above
# Summary of the method: as §1
row,Binder,SPOT peptide array binding signal intensity
1,FIRKRAPTPPAPSRS,2370

# Biological target: ScSla1-D3
# Assay: as above
# Summary of the method: as §1
row,Binder,SPOT peptide array binding signal intensity
1,FIRKRAPTPPAPSRS,29.8

# Biological target: SpAbp1-D1
# Assay: as above
# Summary of the method: as §1
row,Binder,SPOT peptide array binding signal intensity
1,FIRKRAPTPPAPSRS,342

# Biological target: SpBbc1
# Assay: as above
# Summary of the method: as §1
row,Binder,SPOT peptide array binding signal intensity
1,FIRKRAPTPPAPSRS,6.5

# Biological target: SpBzz1-D1
# Assay: as above
# Summary of the method: as §1
row,Binder,SPOT peptide array binding signal intensity
1,FIRKRAPTPPAPSRS,770

# Biological target: SpBzz1-D2
# Assay: as above
# Summary of the method: as §1
row,Binder,SPOT peptide array binding signal intensity
1,FIRKRAPTPPAPSRS,200

# Biological target: SpCyk3
# Assay: as above
# Summary of the method: as §1
row,Binder,SPOT peptide array binding signal intensity
1,FIRKRAPTPPAPSRS,2

# Biological target: SpHof1
# Assay: as above
# Summary of the method: as §1
row,Binder,SPOT peptide array binding signal intensity
1,FIRKRAPTPPAPSRS,116

# Biological target: SpHof1-2
# Assay: as above
# Summary of the method: as §1
row,Binder,SPOT peptide array binding signal intensity
1,FIRKRAPTPPAPSRS,10.5

# Biological target: SpHof1-3
# Assay: as above
# Summary of the method: as §1
row,Binder,SPOT peptide array binding signal intensity
1,FIRKRAPTPPAPSRS,567

# Biological target: SpHse1
# Assay: as above
# Summary of the method: as §1
row,Binder,SPOT peptide array binding signal intensity
1,FIRKRAPTPPAPSRS,377

# Biological target: SpLsb1
# Assay: as above
# Summary of the method: as §1
row,Binder,SPOT peptide array binding signal intensity
1,FIRKRAPTPPAPSRS,556

# Biological target: SpLsb4
# Assay: as above
# Summary of the method: as §1
row,Binder,SPOT peptide array binding signal intensity
1,FIRKRAPTPPAPSRS,1130

# Biological target: SpMyo1
# Assay: as above
# Summary of the method: as §1
row,Binder,SPOT peptide array binding signal intensity
1,FIRKRAPTPPAPSRS,24.5

# Biological target: SpNbp2
# Assay: as above
# Summary of the method: as §1
row,Binder,SPOT peptide array binding signal intensity
1,FIRKRAPTPPAPSRS,75

# Biological target: SpPex13
# Assay: as above
# Summary of the method: as §1
row,Binder,SPOT peptide array binding signal intensity
1,FIRKRAPTPPAPSRS,33

# Biological target: SpRvs167
# Assay: as above
# Summary of the method: as §1
row,Binder,SPOT peptide array binding signal intensity
1,FIRKRAPTPPAPSRS,293

# Biological target: SpSla1-D1-D2
# Assay: as above
# Summary of the method: as §1
row,Binder,SPOT peptide array binding signal intensity
1,FIRKRAPTPPAPSRS,19

# Biological target: SpSla1-D3
# Assay: as above
# Summary of the method: as §1
row,Binder,SPOT peptide array binding signal intensity
1,FIRKRAPTPPAPSRS,4
